D2 PAM-1: potentiates the human D2 dopamine receptor allosterically | AID 624464 | DiscoveRx D2 beta-arrestin cells, luminescence, 90 min; 100% = 57 uM dopamine signal | potentiation, % (test concentration not listed) | P14416 | 0.23% of 360,000 active; in the data active = potentiation above about 50%; inconclusive = mostly about 30% to 49%
Target sequence (P14416 whole entry, looked up): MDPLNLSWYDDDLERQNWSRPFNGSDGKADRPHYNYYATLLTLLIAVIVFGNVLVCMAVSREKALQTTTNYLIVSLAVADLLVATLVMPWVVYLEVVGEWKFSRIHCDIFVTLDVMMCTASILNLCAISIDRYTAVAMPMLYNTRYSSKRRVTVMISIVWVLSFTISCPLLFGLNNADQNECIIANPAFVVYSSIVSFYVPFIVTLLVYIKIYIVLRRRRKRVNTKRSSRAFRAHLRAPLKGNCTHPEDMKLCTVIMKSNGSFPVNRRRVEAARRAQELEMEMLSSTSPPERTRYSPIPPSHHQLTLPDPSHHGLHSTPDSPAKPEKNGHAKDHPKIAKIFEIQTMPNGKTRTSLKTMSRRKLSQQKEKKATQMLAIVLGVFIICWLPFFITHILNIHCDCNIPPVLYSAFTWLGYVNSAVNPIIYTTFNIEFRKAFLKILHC
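PathHunter beta-arrestin assay in DiscoveRx D2 cells. Compounds were added with an EC20 of dopamine (50 nM final) for 90 min at 37 deg C. Luminescence was read 1 h after detection reagent, with 57 uM dopamine as the EC100 control.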
D2 antag: antagonizes the human D2 dopamine receptor; 2% of 340,000 active; inhibition, % at 10 µM; AID 485344; HEK293 TREx D2 cells, calcium flux, dopamine EC80; P14416; in the data active = inhibition above about 30%; inactive = below that, where a call was filed
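Measurement of antagonist activity uses fluorescent calcium dye in inducible HEK293 T-REx D2 cells: 10 s baseline, compound addition with 180 s read, EC80 dopamine addition with a further 180 s read.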
D2 ag-1: activates the human D2 dopamine receptor | 0.084% of 360,000 active | activation, % (no concentration beside the values) | DiscoveRx PathHunter D2 beta-arrestin, luminescence, 90 min; 100% = 57 uM dopamine signal; in the data active = activation above about 40%; inconclusive = between about 15% and that limit
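DiscoveRx PathHunter D2 beta-arrestin cells (2,100/well) attached overnight, then compound-stimulated 90 min at 37 C in HBSS/10 mM HEPES/0.1% Tween-20 buffer; beta-galactosidase complementation read by luminescence after 1 h at ambient temperature. Dopamine 57 uM final (EC100) as control.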
D2 ag-2: activates the human D2 dopamine receptor | P14416 | HEK293 T-REx D2 cells, calcium flux agonist mode | activation, % at 2 µM | 0.53% of 340,000 active;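 active = activation over 3 SD above normal in the single-dose calcium agonist read, cut at about 30% in these data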
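Agonism is scored from calcium flux in a force-coupled, inducible HEK293 cell line expressing D2, read kinetically for 180 s after compound addition against dopamine controls.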
D2 PAM-2: positively modulates the human D2 dopamine receptor allosterically; HEK293 T-REx D2, calcium flux, EC20 dopamine potentiation; potentiation, % at 10 µM; 0.34% of 340,000 active; AID 485347;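 active = potentiation over 3 SD above the plate norm, cut at about 30% in these data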
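Cells plated with tetracycline inducer and held overnight at 30 C; calcium dye loaded 30–90 min at room temperature; baseline taken, compound added and read 180 s; EC20 dopamine then added and read 180 s.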
D3 ag: D3 receptor agonism confirmed, beta-arrestin readout; shares compounds with D2 ag-2; DiscoveRx D3 beta-arrestin cells, luminescence, 90 min; Potency, µM (doses to about 76.9 µM), actives largely listed as activators; 4% of 2,300 active; note: nearly all actives have a fitted effect of over 70% in size
D2 ag-3: counter-screen for D3 agonists: human D2 dopamine receptor agonism. shares compounds with D2 ag-2. DiscoveRx PathHunter D2 beta-arrestin, luminescence, 90 min; response scale: percent relative to full dopamine signal. Potency, µM (top dose mostly 76.9 µM), usual class: activators. 5.9% of 2,300 active. AID 720507; note: nearly all actives have a fitted effect of over 70% in size
Of the large screens only hits and unclear results are named; the others gave an inactive call (follow-up assays come after a bar, where shown); ! = a repeat was not active. Only some compounds are listed: those with a hit (about 2.4% of all), similar ones and a draw of the others. Unless noted, calls come from the whole dose curve; as a rule, active = well fitted activation curve with a large enough effect; inconclusive = small, poorly fitted or top-dose-only effect; inactive = flat fitted curve, though single readings scatter.

Cc1sc2nc(CSc3ccccc3)nc(NCCN(C)C)c2c1C	none
CC(C)OCCCNC(=O)C(=O)Nc1ccc2nc3n(c(=O)c2c1)CCCCC3	none (no result: D2 PAM-1, D2 antag, D2 ag-1)
CN(CCNC(=O)c1ccc(CS(=O)(=O)c2c(Cl)cccc2Cl)o1)CCc1ccccc1	D2 ag-2 30.7 | D3 ag inactive | D2 ag-3 inactive
Cn1c(CC(=O)NNC(=O)c2ccc(F)cc2Cl)nc2ccccc21	none
CC(C)Oc1ccc(CNC(=O)C2CCCN(S(=O)(=O)c3ccc4c(ccn4C)c3)C2)cc1 (configuration not stated)	none (no result: D2 PAM-1, D2 antag, D2 ag-1)
Cc1cc(C)c(/C=C/c2onc(C)c2S(=O)(=O)N2CCC(C(=O)N3CCN(c4ccc(Cl)cc4)CC3)CC2)c(C)c1	none (no result: D2 PAM-1, D2 antag, D2 ag-1)
CC(=O)Nc1ccc(/C=N/N2C(=O)NC(C)(c3ccc(OC(F)F)cc3)C2=O)cc1 (configuration not stated)	D2 antag 47, D2 ag-2 37 | D3 ag inactive | D2 ag-3 inactive
O=[N+]([O-])c1ccc(Cl)c(S(=O)(=O)Nc2ccc(-c3ccc(N4CCOCC4)nn3)cc2)c1	none
CC(=O)c1ccc(OCCCOc2cccc3cccnc23)cc1	none
C/C(=N\NC(=O)c1ccc(C)cc1C)c1ccc(-n2ccnc2)cc1	none
O=C(O)CCSc1nc2ccccc2s1	none
Cc1ccc(NC(=O)c2cccc(N3C(=O)C4C5C=CC(C5)C4C3=O)c2)cc1C (configuration not stated)	none
COc1ccc(OC)c(/C=N/NC(=O)CCc2n[nH]c(=O)[nH]c2=O)c1	none
Cc1ccc(NC(=O)CC(NC(=O)c2ccccc2Cl)c2ccccc2)nc1 (configuration not stated)	none | D3 ag inactive | D2 ag-3 inactive
Cc1ccc(S(=O)(=O)CC(=O)Nc2ncc([N+](=O)[O-])s2)cc1	none
CCc1ccc(C(=O)c2cn(CC(=O)Nc3cccc(OC)c3)c3ccc(OC)cc3c2=O)cc1	none (no result: D2 PAM-1, D2 antag, D2 ag-1, D2 ag-2)
Brc1cccc(OCCN2CCc3ccccc3C2)c1	D2 antag 96, D2 ag-2 52 | D3 ag inactive | D2 ag-3 inactive
CCOC(=O)C1CCC(CN(Cc2ccc(Cl)cc2)S(=O)(=O)c2cc(Cl)cc(Cl)c2)CC1 (configuration not stated)	none (no result: D2 PAM-1, D2 antag, D2 ag-1)
COc1ccccc1NC(=O)c1ccc(NC(=O)CN2CCN(C(=O)c3ccco3)CC2)cc1	D2 antag 41, D2 ag-2 51 | D3 ag inconclusive | D2 ag-3 inactive
O=C(/C=C/c1ccco1)N1CCCC(c2ccccc2)C1 (configuration not stated)	D2 antag 56, D2 ag-2 57 | D3 ag inactive | D2 ag-3 inactive
O=C(NCCN1CCN(c2ccccc2)CC1)C1CCN(S(=O)(=O)N2CCOCC2)CC1	D2 antag 61, D2 ag-1 inconclusive, D2 ag-2 84 | D3 ag inconclusive | D2 ag-3 inconclusive
COC(=O)C1CCN(Cc2cc(=O)oc3cc(C)c(Cl)cc23)CC1	D2 ag-1 inconclusive, D2 ag-2 31 | D3 ag 3.2µM | D2 ag-3 inactive
CN1CCN(/C(=N\O)c2nonc2N)CC1	none
CCCCCCCC/C=C\CCCCCCCC(=O)NCCc1ccc(O)c(O)c1	D2 PAM-1 inconclusive, D2 antag 56.6, D2 ag-1 100.1, D2 ag-2 38.6 | D3 ag 3.98µM | D2 ag-3 15.8µM
O=C(c1cccs1)N1CCN(CCc2ccccc2)CC1	D2 antag 42, D2 ag-2 43 | D3 ag inactive | D2 ag-3 inactive
COCCNC(=O)Cn1c(-c2cccs2)cc2cc(Cl)ccc21	none (no result: D2 PAM-1, D2 antag, D2 ag-1)
CCOc1ccc(CNC(=O)C2CCN(S(=O)(=O)c3cn(C)cn3)CC2)cc1	none (no result: D2 PAM-1, D2 antag, D2 ag-1)
Cc1ccc(-c2cc(C(F)(F)F)n3nc(C(=O)Nc4ccc(Cl)c(C(F)(F)F)c4)cc3n2)cc1	none (no result: D2 PAM-1, D2 antag, D2 ag-1)
O=C(NCc1ccccc1)c1nncc(-c2ccccc2)n1	none | D3 ag inactive | D2 ag-3 inactive
CCOC(=O)[C@@H]1[C@H]2COc3ccc(Br)cc3[C@@H]2N2C(=O)N(c3ccc(Br)cc3)C(=O)[C@]12C	D2 ag-2 32.4 | D3 ag inactive | D2 ag-3 inactive
COc1ccccc1NS(=O)(=O)c1ccc(C(=O)N2CCCC(C(F)(F)F)C2)cc1 (configuration not stated)	none | D3 ag inactive | D2 ag-3 inactive
Cc1ccc(C(=O)OC(C)C(=O)NC(C)CCc2ccccc2)o1 (configuration not stated)	none | D3 ag inactive | D2 ag-3 inactive
O=[N+]([O-])c1ccc(N2CCN(Cc3ccc([N+](=O)[O-])o3)CC2)cc1	none
Cc1ccc(CCNC(=O)C2CCCN(S(=O)(=O)c3ccc4c(c3)oc(=O)n4C)C2)cc1 (configuration not stated)	none (no result: D2 PAM-1, D2 antag, D2 ag-1, D2 ag-2)
COc1cccc(-n2c(CN3CCN(c4ccccn4)CC3)nc3ccc([N+](=O)[O-])cc3c2=O)c1	none | D3 ag inactive | D2 ag-3 inactive
CCCCOc1ccc(C(=O)Nc2ccc3c(c2)CCCN3S(=O)(=O)c2ccc(C)cc2)cc1	none (no result: D2 PAM-1, D2 antag, D2 ag-1)
CC1CCN(CCCOc2ccc(OCc3ccccc3)cc2)CC1	none
CC1CCC(NC(=O)CCc2cn(Cc3ccc(F)cc3)c3ccccc23)CC1 (configuration not stated)	none (no result: D2 PAM-1, D2 antag, D2 ag-1)
COc1ccc(S(=O)(=O)N2CCCCCC2)cc1NC(=O)Cc1ccccc1	none
Cc1ccc(N(C)C(=O)Cn2cc(S(=O)(=O)N3CCCC3)c(S(=O)(=O)N3CCCC3)c2)cc1	none (no result: D2 PAM-1, D2 antag, D2 ag-1, D2 ag-2)
O=C(O)c1ccc(S(=O)(=O)c2ccc3c(c2)C(=O)N(c2ccc(O)cc2)C3=O)cc1	D2 ag-2 61 | D3 ag inactive | D2 ag-3 inactive
Cc1nn(-c2ccccc2)c(C)c1/C=C/C(=O)OC(C)C(=O)Nc1ncc(Cl)cc1Cl (configuration not stated)	D2 ag-2 30.4 | D3 ag inactive | D2 ag-3 inactive
CCN(C(=O)CSc1ncccn1)c1c(N)n(Cc2ccccc2)c(=O)[nH]c1=O	none | D3 ag inactive | D2 ag-3 inactive
COc1ccc(C2(NC(C)=O)CCN(C(=O)CCC(=O)O)CC2)cc1	D2 ag-2 50.8 | D3 ag inactive | D2 ag-3 inactive
N#C/C(=N\Nc1ccccc1)C(N)=S	none | D3 ag inactive | D2 ag-3 inactive
CSc1ccc(CCNC(=O)c2ccc3c(c2)nc2n3CCCCC2)cc1	none (no result: D2 PAM-1, D2 antag, D2 ag-1)
c1ccc2c(c1)CCN(Cc1nnnn1Cc1ccc3c(c1)OCO3)C2	D2 ag-1 inconclusive, D2 ag-2 68.2 | D3 ag inactive | D2 ag-3 inconclusive
CCOC(=O)C1CCN(C(=O)c2c(C)nn(-c3ccc(F)cc3)c2-n2cccc2)CC1	none (no result: D2 PAM-1, D2 antag, D2 ag-1)
